# Hits are enriched below; roughly 2.4% of the tested compounds scored in any of these assays.
# Pol beta inh – qHTS Assay for Inhibitors of DNA Polymerase Beta | P06746 | Pol beta primer extension/strand displacement, fluorescence kinetic | Potency, µM (top dose mostly 114 µM), inactives show at the highest dose activity change, negative = inhibition, most hits filed as inhibitors | 1.3% of 340,000 active; also: potency is read from the fitted curve at half-maximal effect; % is scaled to controls: 0 for no effect and ±100 for the full control effect
#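 Curves were derived by four-parameter Hill fits of normalized qHTS data. The kinetic fluorescent primer-extension read was taken at 0 and 10 min after 50 nM substrate, following a 15 min room-temperature preincubation of 10 nM enzyme with compounds.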
# WRN helicase inh-1 – qHTS for Inhibitors of WRN Helicase; Bifunctional 3'-5' exonuclease/ATP-dependent helicase WRN (Homo sapiens), Q14191; WRN helicase unwinding, fluorescent forked duplex, kinetic; Potency, µM (highest dose often 114 µM), without a hit: top-dose activity change, negative = inhibition, actives largely listed as inhibitors; 0.46% of 360,000 active; AID 651768, 2012; also: potency is read from the fitted curve at half-maximal effect; % is scaled to controls: 0 for no effect and ±100 for the full control effect; nearly all actives have a fitted effect of over 55% in size
#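 Kinetic fluorescence helicase assay: unwinding of a quenched forked DNA duplex (100 nM final) with 2 mM ATP final raises red fluorescence (525/598 nm). Compounds sat 15 min at room temperature with 20 nM WRN beforehand.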
# Pol eta inh-1 – qHTS for Inhibitors of Polymerase Eta. recombinant Pol eta, fluorescent DNA replication assay. Potency, µM (series often up to 114 µM), inactives show top-dose activity change, negative = inhibition, usual class: inhibitors. 1.2% of 390,000 active; also: potency is read from the fitted curve at half-maximal effect; % is scaled to controls: 0 for no effect and ±100 for the full control effect
#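 Fluorescent replication assay: 50 nM final substrate added after a 15 min room-temperature compound preincubation with 10 nM enzyme. Signal taken at 0 min and again at 10 min.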
# Pol kappa inh-1 – qHTS for Inhibitors of Polymerase Kappa; DNA polymerase kappa (Homo sapiens), Q9UBT6; purified Pol kappa, fluorescent DNA synthesis assay, 10 min; Potency, µM (highest dose often 107 µM), without a hit: top-dose activity, negative = inhibition, actives largely listed as inhibitors; 0.53% of 400,000 active; also: potency is read from the fitted curve at half-maximal effect; % is scaled to controls: 0 for no effect and ±100 for the full control effect
#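 Kinetic fluorescence screen: compound preincubated 15 min RT with 10 nM enzyme; 50 nM substrate (final) initiates; reads at 0/10 min.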
# Pol iota inh – qHTS for Inhibitors of Polymerase Iota; DNA polymerase iota (Homo sapiens), Q9UNA4; Pol iota fluorescent replication assay, 10 min; Potency, µM (series often up to 115 µM), inactives show top-dose activity, negative = inhibition, hits mostly inhibitors; 1% of 390,000 active; AID 588590, 2011; also: potency is read from the fitted curve at half-maximal effect
# Target sequence (Q9UNA4 whole entry, looked up): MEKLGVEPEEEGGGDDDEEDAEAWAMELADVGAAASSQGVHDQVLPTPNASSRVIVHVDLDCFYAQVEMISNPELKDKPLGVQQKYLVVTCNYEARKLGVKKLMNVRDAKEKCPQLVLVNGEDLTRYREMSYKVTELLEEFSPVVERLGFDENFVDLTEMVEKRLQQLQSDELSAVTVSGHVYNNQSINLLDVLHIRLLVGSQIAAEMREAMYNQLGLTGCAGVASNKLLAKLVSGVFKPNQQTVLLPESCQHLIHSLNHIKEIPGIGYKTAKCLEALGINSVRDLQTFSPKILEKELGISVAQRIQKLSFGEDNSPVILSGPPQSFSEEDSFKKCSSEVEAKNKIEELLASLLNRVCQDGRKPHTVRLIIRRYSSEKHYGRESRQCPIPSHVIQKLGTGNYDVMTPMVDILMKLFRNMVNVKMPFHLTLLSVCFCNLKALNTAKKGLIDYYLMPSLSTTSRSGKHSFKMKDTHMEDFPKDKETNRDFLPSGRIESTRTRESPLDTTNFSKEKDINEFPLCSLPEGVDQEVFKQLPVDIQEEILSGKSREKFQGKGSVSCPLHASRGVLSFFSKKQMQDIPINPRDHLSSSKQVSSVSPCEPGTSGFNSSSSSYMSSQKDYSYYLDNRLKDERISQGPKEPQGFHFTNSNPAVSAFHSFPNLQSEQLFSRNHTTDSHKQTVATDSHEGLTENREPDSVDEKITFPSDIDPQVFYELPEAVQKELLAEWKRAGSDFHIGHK
#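 Fluorescent replication assay read twice, at 0 min and 10 min after adding 50 nM (final) substrate. Enzyme (10 nM) and compounds were first incubated 15 min at room temperature; enzyme-free buffer wells were negative controls.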
# FEN1 inh – qHTS Assay for the Inhibitors of Human Flap endonuclease 1 (FEN1) | Recombinant FEN1 flap cleavage, fluorescence, 15 min | Potency, µM (highest dose often 114 µM), inactives show at the top dose activity change, negative = inhibition, hits mostly inhibitors | 0.35% of 390,000 active; also: potency is read from the fitted curve at half-maximal effect; % is scaled to controls: 0 for no effect and ±100 for the full control effect; nearly all actives have a fitted effect of over 65% in size
#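 Nuclease activity of 10 nM FEN1 was measured after 15 min of room-temperature exposure to titrated compounds, by adding 50 nM flap substrate and reading plates at 0 and 15 min.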
# BAZ2B confirm – qHTS Assay for Inhibitors of BAZ2B: Hit Validation | shares compounds with Pol kappa inh-1 | AlphaScreen BAZ2B / biotin-H3K14Ac peptide displacement | Potency, µM, actives largely listed as inhibitors | 100% of 25 active; calls by dose curve
# AlphaScreen ctr – qHTS Assay for Inhibitors of BAZ2B: Hit Validation in AlphaScreen Counterscreen; shares compounds with Pol kappa inh-1; AlphaScreen biotin-His6 peptide bead counterscreen, signal decrease; Potency, µM (titrated, usually from 57.1 µM), for the others: at the top dose activity change, negative = inhibition, usual class: inhibitors; 25 tested, under 10 active; AID 588859, 2011;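 active = clear concentration-dependent signal drop in the bead assay lacking the target, so a primary-screen artifact; inconclusive = weak, partial or single-dose response; inactive = no response, so a real primary hit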
# PGK validate – qHTS for inhibitors of Phosphogylcerate Kinase: Hit Validation Screen; 79% of 500 active; TbPGK coupled GAPDH assay, Kinase-Glo luminescence; Potency, µM (doses to about 57.5 µM), for the others: at the highest dose activity change, negative = inhibition, actives largely listed as inhibitors; shares compounds with Pol kappa inh-1; also: potency is read from the fitted curve at half-maximal effect; % is scaled to controls: 0 for no effect and ±100 for the full control effect; nearly all actives have a fitted effect of over 65% in size
# POLI cherry-pick – qHTS for Inhibitors of Polymerase Iota: Confirmatory Assay for Cherry-picked Compounds. Pol iota primer extension, TAMRA/BHQ fluorescence. AID 720496, 2013. Potency, µM, usual class: inhibitors. shares compounds with Pol kappa inh-1. 77% of 1,500 active; also: potency is read from the fitted curve at half-maximal effect
# Pol kappa inh-2 – qHTS for Inhibitors of Polymerase Kappa: Confirmatory Assay for Cherry-picked Compounds; shares compounds with Pol eta inh-1; purified Pol-kappa, fluorescent strand-displacement substrate; Potency, µM, hits mostly inhibitors; 76% of 920 active; AID 720501, 2013; also: potency is read from the fitted curve at half-maximal effect
# Pol eta inh-2 – qHTS for Inhibitors of Polymerase Eta: Confirmatory Assay for Cherry-picked Compounds. shares compounds with Pol eta inh-1. Potency, µM, most hits filed as inhibitors. 64% of 2,600 active. AID 720502, 2013. Pol eta primer extension, TAMRA/BHQ fluorescence, 10 min; also: potency is read from the fitted curve at half-maximal effect
# WRN helicase inh-2 – qHTS for Inhibitors of WRN Helicase: Confirmatory Assay for Cherry-picked Compounds. WRN helicase DNA unwinding, fluorescence kinetic. 63% of 610 active. Potency, µM (series often up to 57.1 µM), without a hit: at the top dose activity, negative = inhibition, most hits filed as inhibitors. shares compounds with WRN helicase inh-1; also: potency is read from the fitted curve at half-maximal effect; nearly all actives have a fitted effect of over 65% in size
# TO displacement – qHTS for Inhibitors of WRN Helicase: Thiazole Orange DNA Binding Counterscreen; 10% of 610 active; AID 720499, 2013; thiazole orange DNA binding displacement, fluorescence; Potency, µM (highest dose often 57.1 µM), without a hit: at the highest dose activity change, negative = inhibition, usual class: inhibitors; shares compounds with WRN helicase inh-1;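 also: drop in dye fluorescence marks compound binding to DNA; potency is read from the fitted curve at half-maximal effect; % is scaled to controls: 0 for no effect and ±100 for the full control effect; nearly all actives have a fitted effect of over 60% in size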
# BLM helicase inh – qHTS for Inhibitors of WRN Helicase: BLM Helicase Counterscreen for WRN Inhibitors; Potency, µM (series often up to 57.1 µM), inactives show at the top dose activity change, negative = inhibition, usual class: inhibitors; Recombinant BLM helicase DNA unwinding, red fluorescence; shares compounds with WRN helicase inh-1; 60% of 610 active; also: potency is read from the fitted curve at half-maximal effect; nearly all actives have a fitted effect of over 60% in size
# An asterisk follows results filed as active; ? = inconclusive; nt = no result given; [ ] = another dose, or the depositor's remark. Unless noted, calls follow the shape of the dose curve; as a rule, active = well fitted curve in the direction sought with a large enough effect; inconclusive = small, poorly fitted or top-dose-only effect, or another doubt; inactive = no such curve, though single readings can be large; an effect the other way counts as inactive or inconclusive.
SMILES,Pol beta inh,WRN helicase inh-1,Pol eta inh-1,Pol kappa inh-1,Pol iota inh,FEN1 inh,Pol eta inh-2,others
O=[N+]([O-])c1ccc(-c2[se]c3ccccc3c2I)cc1,nt,nt,nt,-13.6%[60.1 µM],nt,nt,nt,
O=C1NC(=O)C(=Cc2coc3ccccc3c2=O)C(=O)N1,1.9%,-1.5%,-6.8%,-3.6%,10.5%,-18.8%,nt,
O=C(Nc1ccc2oc(-c3cccnc3)nc2c1)c1ccc(-c2cccc(Cl)c2)o1,?,nt,70.8µM*,-17.2%,-7.1%,?,75.7*,POLI cherry-pick=42.3*;WRN helicase inh-2=19.2µM*;TO displacement=13.7%;BLM helicase inh=6.81µM*
CC[C@@H]1/C=C/C=C/C[C@H](C)[C@@H](O)[C@](C)(O)C(=O)[C@H](C)[C@@H](O)[C@H](C)C(=O)[C@H](C)[C@@H](O)[C@H](C)/C=C/C(=O)O[C@H]2[C@@H](C)[C@@H](CC1)O[C@@]1(CC[C@@H](C)[C@@H](C[C@H](C)O)O1)[C@@H]2C,nt,nt,nt,-12.8%[19.4 µM],nt,nt,nt,
O=C1NC(=O)N(Cc2ccc(F)cc2)C(=O)/C1=C\c1ccc(N2CCCC2)cc1,35.5µM*,?,31.6µM*,?,14.1µM*,?,60.1*,POLI cherry-pick=67*
COc1ccc(OC)c(C(O)C(C)N)c1 (stereo not given),10.8%,6.1%,-14.3%,-8.3%[60.1 µM],21.3%,2.3%,nt,
O=C(CN1CCCC2CCCCC21)c1ccc(I)cc1 (stereo not given),nt,nt,nt,-8.0%,8.6%,-5.4%,nt,
COc1cc(C=C(C#N)C#N)cc(O)c1O,-11.5%[57.1 µM],nt,11.2µM*,nt,?,nt,nt,
CCNN,nt,nt,nt,18.7%[60.1 µM],nt,nt,nt,
O=C1NC(=S)NC(=O)C1=Cc1ccc2c(c1)CCN2CCCCl,?,56.2µM*,2µM*,10µM*,?,?,nt,PGK validate=2.31µM*
O=C(O)CCn1cc(C=C2C(=O)NC(=S)NC2=O)c(-c2cc3ccccc3oc2=O)n1,-25.4%,?,20µM*,?,39.8µM*,?,30.1*,POLI cherry-pick=67*
CC(Cc1ccc(O)cc1)NCC(O)c1ccc(O)c(O)c1 (stereo not given),nt,25.1µM*,3.98µM*,nt,nt,nt,12*,POLI cherry-pick=15*;Pol kappa inh-2=3.36*;WRN helicase inh-2=13.6µM*;TO displacement=-6.1%;BLM helicase inh=6.07µM*
COc1ccc(-c2nn3c(=O)cc(CN4CCN(S(=O)(=O)c5ccc(C)cc5)CC4)nc3s2)cc1,2.6%,nt,-12.4%,-2.5%[60.1 µM],57.3%,0.6%,nt,
CCCN(CCC)CCc1ccc(O)c(O)c1,3.6%[57.1 µM],nt,-4.9%[57.1 µM],0.9%[60.1 µM],-2.1%[58.9 µM],nt,nt,
COc1cc(OC)c(NS(=O)(=O)c2cc(-c3cnc(C4CC4)o3)ccc2C)cc1Cl,-0.7%,nt,-6.5%,-8.9%[60.1 µM],?,4.6%,nt,
O=C(Cc1ccc(S(=O)(=O)N2CCCC2)s1)N1CCN(c2ccc(F)cc2)CC1,31.6µM*,-1.6%[11.6 µM],?,?,?,?,84.9*,
O=C1NC(=S)N(c2ccc(F)cc2)C(=O)/C1=C/c1ccccc1O,-18.7%,-0.4%[57.1 µM],-9.0%,-0.6%,35.3%,16.5%,nt,
Cc1cccc(N2C(=O)NC(=O)/C(=C\c3ccc4c(c3)CCCN4Cc3ccccc3)C2=O)c1,-27.6%,236.9%[57.1 µM],22.4µM*,-1.0%,?,-18.3%,?,
COc1ccc(OC)c(NC(=O)COC(=O)c2cc3c(s2)CCC3)c1,7.94µM*,23.8µM*,10µM*,12.6µM*,3.55µM*,?,15.1*,BAZ2B confirm=22.4*;AlphaScreen ctr=?;PGK validate=4.61µM*;POLI cherry-pick=9.47*;WRN helicase inh-2=17.1µM*;TO displacement=?;BLM helicase inh=3.04µM*
Cc1ccc(N2C(=O)NC(=O)/C(=C/C=C/c3ccco3)C2=O)cc1,31.6µM*,44.7µM*,?,20µM*,11.2µM*,?,?,
O=C1NC(=O)N(CCC2=CCCCC2)C(=O)/C1=C/c1cccs1,?,?,?,-39.5%,?,?,?,

# Assay outcomes deposited in PubChem BioAssay by National Center for Advancing Translational Sciences (NCATS).
